Data as given in PubChem BioAssay AID2284198 (EPA ToxCast).
Activity calls are given as the source filed them. How the source made its calls: active means hit-call score of the fitted dose curve at least 0.9, where 1 is the maximum; inactive means score below 0.9.

biological target: human Adenosine Transporter, SLC29A1 (gene 2030) (UniProt Q99808); experiment: ERF_TW_TR_hSLC35B3: Eurofins (ERF) Transporter Radioligand Binding LeadHunter Assay for human Adenosine Transporter Antagonism
Experimental: ERF_TW_TR_hSLC35B3 is a biochemical, single-readout assay that uses extracted gene-proteins in a cell-free assay. Measurements were taken 1 hour after chemical dosing in a 96-well plate. See Adenosine Human Transporter Binding (Antagonist Radioligand) Assay, Panlabs.ERF_TW_TR_hSLC35B3 is an assay component calculated from the ERF_TW_TR_hSLC35B3 assay. It is designed to measure radioligand binding using a type of binding reporter as detected by scintillation counting with radiometry technology.Data from the assay component ERF_TW_TR_hSLC35B3 was analyzed at the assay endpoint, ERF_TW_TR_hSLC35B3, in the positive analysis fitting direction relative to DMSO as the negative control and baseline of activity. Using a type of binding reporter, loss-of-signal activity can be used to understand changes in transporter binding as they relate to gene SLC29A1. To generalize the intended target to other relatable targets, this assay endpoint is annotated to the transporter intended target family, where the subfamily is nucleoside transporter.
This assay measures binding of [3H]Nitrobenzylthioinosine to sites associated with the transporter of adenosine. Human adenosine transporter membranes are prepared in Tris-HCl buffer pH 7.4. A 24 ug aliquot of membrane is incubated with 0.5 nM [3H]Nitrobenzylthioinosine for 60 minutes at 25C. Non-specific binding is estimated in the presence of 5 uM nitrobenzylthioinosine. Membranes are filtered and washed, the filters are then counted to determine [3H]Nitrobenzylthioinosine specifically bound. Compounds are screened at 10 uM.Test Sample Requirements: Minimum for 1) Screen: 25 ul of 10 mM stock -OR- 1 mg (pre-weighed). 2) Dose Response: 60 ul of 10 mM stock -OR- 1 mg (pre-weighed).

Chain of human Adenosine Transporter, SLC29A1 (gene 2030) (Q99808 whole entry, looked up): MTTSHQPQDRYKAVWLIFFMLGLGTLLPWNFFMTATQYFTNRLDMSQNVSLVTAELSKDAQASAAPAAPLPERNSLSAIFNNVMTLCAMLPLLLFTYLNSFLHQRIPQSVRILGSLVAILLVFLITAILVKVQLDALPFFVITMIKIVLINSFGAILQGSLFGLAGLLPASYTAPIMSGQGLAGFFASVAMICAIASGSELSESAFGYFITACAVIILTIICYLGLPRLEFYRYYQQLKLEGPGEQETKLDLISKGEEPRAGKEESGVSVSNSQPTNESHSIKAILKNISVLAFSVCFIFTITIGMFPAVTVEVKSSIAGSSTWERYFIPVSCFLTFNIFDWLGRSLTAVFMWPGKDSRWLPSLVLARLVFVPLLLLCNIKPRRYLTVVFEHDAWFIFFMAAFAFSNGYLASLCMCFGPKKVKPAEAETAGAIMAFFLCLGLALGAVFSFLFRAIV

AC50, active:
COc1cc(CCC(=O)CC(=O)CCc2ccc(O)c(OC)c2)ccc1O 574 nM, O=C(/C=C/c1ccc(O)cc1)CC(=O)/C=C/c1ccc(O)cc1 153 nM, COc1cc(/C=C/C(=O)CC(=O)/C=C/c2ccc(O)c(OC)c2)ccc1O 98 nM
